Experimental data from the supplement of paper PMC7156485.
± gives the standard deviation of the averaged measurements.

Test system: HCC1569
Assay: cell number relative to DMSO (% of DMSO); higher = more cells (less growth inhibition / toxicity)
Details: concentration: 10 µM; 24 h
Method in brief: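 Using 384-well plates with 800 cells per well in RPMI plus 10% FBS, HCC1569 and TDF cells were exposed to compounds at 10 µM, in triplicate, for 24 h at 37 °C. Imaging of six fields per well at ×10 followed H1.0 and DAPI staining. The reported quantity, H1.0 nuclear intensity or cell number, is a median of replicates given as percent of the plate control, and HCC1569 values were smoothed for positional effects.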
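Further: TDF denotes transformed human dermal fibroblasts of mesenchymal origin.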

Structure (SMILES) | cell number
CN(Cc1cnc2nc(N)nc(N)c2n1)c1ccc(C(=O)NC(CCC(=O)O)C(=O)O)cc1 (single isomer, unassigned; (-)) [(-)Amethopterin] | 96.4
CN1c2cc3c(cc2N=C(c2ccc(C(=O)O)cc2)c2ccccc21)C(C)(C)CCC3(C)C | 77
CC(C)(Sc1ccc(CCN(CCCCC2CCCCC2)C(=O)NC2CCCCC2)cc1)C(=O)O | 101
CC(C=CC1=C(C)CCCC1(C)C)=CC=CC(C)=CC(=O)O [Retinoic acid] | 104
CCOC(=O)c1cnc2c(cnn2CC)c1NN=C(C)C [Etazolate] | 102
CS(=O)(=O)Nc1ccc(-c2coc3cc(OCc4cccc(C(=O)O)c4)ccc3c2=O)cc1 | 101
O=P(O)(O)C(O)(Cc1cccnc1)P(=O)(O)O [Risedronic acid] | 110
Clc1ccc(CON=C(Cn2ccnc2)c2ccc(Cl)cc2Cl)c(Cl)c1 [Oxiconazole] | 99.8
COc1cc(Cc2cnc(N)nc2N)cc(OC)c1OC [Trimethoprim] | 99 ± 1.6
COc1c(O)cc(O)c2c(=O)cc(-c3ccccc3)oc12 [Wogonin] | 100
O=C(O)CCCC=CCC1C(O)CC(O)C1C=CC(O)COc1cccc(C(F)(F)F)c1 (stereo not given) [Fluprostenol] | 100
CCCCCCC(O)CC=CCCCCCCCC(=O)O (stereo not given) [Ricinoleic acid] | 98.1
CCN1C(=CC(C)=O)Sc2ccc(OC)cc21 [Cdc2-Like Kinase Inhibitor, TG003] | 97.3
NNC(=O)c1ccncc1 [Isoniazid] | 105
NC(N)=Nc1nc(CSCCC(N)=NS(N)(=O)=O)cs1 | 103
O=C1OC(C(O)CO)C(O)=C1O (stereo not given) [Ascorbic acid] | 100
CC(C)c1cc(C(C)C)c(-c2csc(N(CCN(C)C)Cc3cccnc3)n2)c(C(C)C)c1 | 50.7
COC(=O)C1C(O)CCC2CN3CCc4c([nH]c5ccccc45)C3CC21.Cl (stereo not given) | 102 ± 5.1
CCCCCCC=CCCCCCCCCCC(=O)O [11(E)-Octadecenoic acid] | 101
CCC(C)C(=O)OC1CC(O)C=C2C=CC(C)C(CCC3CC(O)CC(=O)O3)C21 (stereo not given) [Pravastatin Lactone] | 101

Structure (SMILES) | cell number
NC(=O)CC[C@H](N)C(=O)O [L-Glutamine] | 100
CCCCCCC=CCCCCCCCCC(=O)O [10(E)-Heptadecenoic acid] | 97.6
CC(C=CC1=C(C)CCCC1(C)C)=CC=CC(C)=CC(=O)Nc1ccc(O)cc1 [4-Hydroxyphenylretinamide] | 89.9
COc1cc2nccc(Oc3ccc(NC(=O)Nc4ccc(F)cc4F)c(F)c3)c2cc1OC | 74.9
O=C(COc1ccc(C(=O)c2ccccc2)cc1)NC1CCN(Cc2ccccc2)CC1 [2-(4-benzoylphenoxy)-N-(1-benzyl-4-piperidinyl)acetamide] | 81.9
CCCCCCCCC=CCCCCCCCCCCCCC(=O)O [14(E)-Tricosenoic acid] | 98.3
O=C(O)c1cc(-c2ccc(F)cc2F)ccc1O [Diflunisal] | 102
CC1(C)CCC(NC(=O)C(N)CCC(=O)O)CC1 (stereo not given) | 103
NC(=O)c1noc([C@H](CCCC2CCCCC2)CC(=O)NO)n1 | 73.8
CC(=O)Oc1ccccc1C(=O)O [Acetylsalicylic Acid] | 101
Cl.Cl.OCCN1CCN(CCCN2c3ccccc3Sc3ccc(C(F)(F)F)cc32)CC1 [Fluphenazine.2HCl] | 95.6
Cl.O[C@H](c1cc(C(F)(F)F)nc2c(C(F)(F)F)cccc12)[C@@H]1CCCCN1 | 52
CCCN(CCc1ccccc1)C1CCc2c(O)cccc2C1 (stereo not given) [2-(N-Phenethyl-N-propyl)amino-5-hydroxytetralin] | 105
Ic1cccc(CSc2nnc(-c3ccncc3)o2)c1 [GSK-3b Inhibitor II] | 93.5
Nc1cc(=O)nc(N)[nH]1 [2,6-Diamino-4-pyrimidinone] | 99.3
O=C1CCc2ccc(OCCCCN3CCN(c4cccc(Cl)c4Cl)CC3)cc2N1 [Aripiprazole] | 95.5
Cc1cn(-c2cc(NC(=O)c3ccc(C)c(Nc4nccc(-c5cccnc5)n4)c3)cc(C(F)(F)F)c2)cn1 [Nilotinib] | 100
COCCCCC(=NOCCN)c1ccc(C(F)(F)F)cc1.O=C(O)C=CC(=O)O [Fluvoxamine maleate] | 98.6
Cl.Cl.Cl.NCCC1CCCC(CCN)N1 (stereo not given) [MDL 26,630 trihydrochloride] | 104
CC(C)CCC[C@@H](C)[C@H]1CC[C@H]2[C@@H]3CC(=O)[C@H]4C[C@@H](O)CC[C@]4(C)[C@H]3CC[C@]12C [(3beta,5alpha)-3-hydroxycholestan-6-one] | 105
